Not all results are given here.
aSyn 5UTR act = Activators via SNCA 5'UTR binding, MLPCN; activity score, % (tested at 7.5 µM), hits read low; 300,000 tested, 7.1% active; alpha-synuclein 5'UTR reporter, activators screen; in the data active means activity score below about -60%
The depositor's hits bear a star.

SMILES	aSyn 5UTR act
COc1ccc(OC)c(Cc2nnc(CCC(=O)NC3CCCCCCC3)o2)c1	-118*
Cc1cc(NC(=O)CSc2ccc(-c3ccc(Br)cc3)nn2)no1	-67*
O=C(CSCc1ccco1)c1cccs1	-174*
CCc1ccc(NC(=O)Nc2ccon2)cc1	-136*
CC(=O)Nc1ccc(/C=C/c2nc3ccccc3o2)cc1	-128*
CC(C)c1cc(C(=O)NNC(=S)NC2CCCCC2)cs1	-86*
N#C/C(=C\C=C\c1ccccc1)C(=O)NCc1cccnc1	-70*
CCCOc1ccc(-c2cc(C(=O)NCC3CCCO3)c3ccccc3n2)cc1 (stereo unspecified)	-73*
O=C(c1ccc2c(Cl)c3c(nc2c1)CCCC3)N1CCC(N2CCCCC2)CC1	-89*
O=C(NC1=NCCS1)c1csc2ccccc12	-183*
OCc1cn(-c2ccccc2)nc1-c1cc2ccccc2o1	-179*
CC(=O)C1=C(C)NC(SCC(=O)c2ccccc2)=C(C#N)C1c1ccco1 (stereo unspecified)	-162*
O=C(Nc1ccc(NC(=O)c2ccco2)cc1)c1cnccn1	-67*
COc1cc(NC(=O)c2cc3sccc3n2C)cc(OC)c1	-232*
Oc1ccc(/C=N/Nc2nccnc2Cl)cc1	-124*
CCOC(=O)c1sc2nc(NC(=O)C3CC3)sc2c1C	-201*
O=C(CNC(=O)c1ccc(Br)cc1)c1ccccc1	-94*
Cc1ccc(N(CC(=O)Nc2ccc3c(c2)OCCO3)S(C)(=O)=O)cc1	-99*
O=C(N/N=C/c1cccnc1)c1ccc(NC(=O)C(c2ccccc2)c2ccccc2)cc1	111
Cc1ccc(-c2nc(NCc3cccnc3)c3ccccc3n2)cc1	-78*
COc1ccc(C(=O)/C=C/c2ccccc2C(F)(F)F)cc1	-68*
O=C(c1ccccc1)c1ccc(N2CCOCC2)c(F)c1	-145*
Cc1ccc(/C=N/N2CCOCC2)s1	-101*
O=c1cc(N2CCOCC2)cnn1-c1ccccc1	-123*
CCOc1ccc(-c2nc(CCl)cs2)cc1	-70*
SMILES	aSyn 5UTR act
COc1ccccc1NS(=O)(=O)c1ccc(-c2cc(C)no2)s1	-102*
O=[N+]([O-])c1cccc(-c2noc(-c3cccs3)n2)c1	-147*
CN(c1ccccc1)c1nc(N)c([N+](=O)[O-])c(N2CCCC2)n1	-97*
Cc1ccc(COc2ccc(Br)cc2/C=N/O)cc1	-156*
Cc1c(Cl)cccc1Nc1nc(N)nc(CSc2ncccn2)n1	-77*
CC(=O)c1sc(N/N=C\c2ccc(N(C)C)cc2)nc1C	-135*
CC(=O)c1sc2nc(-c3cccs3)ccc2c1N	-272*
Cc1cc(C(=O)OCc2nc3ccccc3s2)c(C)o1	-126*
CCN(CC)c1ccc(NC(=O)c2ccc3c(c2)OCO3)cc1	-133*
CCOc1ccc(/C=C/C(=O)Nc2cccc(C(C)=O)c2)cc1	-151*
COCCCNc1nc(N)c([N+](=O)[O-])c(NCc2ccccc2)n1	57
Cc1cc(C(=O)CSc2nnnn2C)c(C)n1-c1cccc(F)c1	-131*
O=C(/C=C/c1ccccc1)NC(=S)Nc1ccccc1O	-242*
CCc1ccccc1NC(=O)c1cnc2scc(C)n2c1=O	-99*
COc1ccccc1C(=O)Nc1ccc2c(c1)nc(CCNC(C)=O)n2C	-73*
O=c1[nH]c2ccccc2nc1CCc1ccccc1	-90*
O=C(O)C(=O)/C(=C\c1ccc([N+](=O)[O-])cc1)c1ccc2ccccc2n1	-88*
CCOc1ccc(NC(=O)c2ccccc2OCC(=O)c2ccccc2)cc1	-83*
COC(=O)c1ccc(-c2ccc(/C=N/NC(=O)Cc3nnc(N)s3)o2)cc1	-67*
O=C(NCC1CCCO1)c1cc(-c2ccccc2)on1 (stereo unspecified)	-362*
Cc1ccc(NC(=O)c2ccc3c(c2)OCCO3)cc1S(=O)(=O)Nc1cccc(Cl)c1	-95*
COc1ccc(-c2noc(CCCC(=O)O)n2)cc1	89
c1ccc(-c2ccc(-c3ccncn3)cc2)cc1	-78*
Cc1ccc(CSCC(=O)Nc2ccccc2F)cc1	-81*
CC(C)(C)c1cc(C(=O)N/N=C/c2ccccc2O)n(-c2ccccc2)n1	62
SMILES	aSyn 5UTR act
c1ccc(CNc2ncnc3c2ncn3C2CCCCO2)cc1 (stereo unspecified)	-104*
CC(=O)n1nc(-c2ccccc2)nc1NCc1ccc(N(C)C)cc1	-131*
CC(=O)c1cccc(NC(=O)COC(=O)c2ccccc2C)c1	-101*
Cc1cc(NC(=O)/C=C/c2ccc(Cl)cc2)no1	-78*
Cc1cc(C(=O)CSc2nc3ccccc3c(=O)[nH]2)c(C)n1CC1CCCO1 (stereo unspecified)	-115*
O=C(CN1CCCC1)Nc1ccc(NC(=O)Nc2ccccc2)cc1	-194*
O=C(NC(=S)Nc1cccc([N+](=O)[O-])c1)c1ccccc1	-170*
CCOc1cc(CNc2ccc3c(c2)CCC3)ccc1O	-119*
COC(=O)C1C(O)=C(C=Nc2ccc3ccccc3c2)C(=O)CC1(C)C (stereo unspecified)	-75*
CNc1sc(C(=O)c2ccccc2F)c(N)c1-c1nc2ccccc2s1	-84*
Cc1cccc(-n2ncc3c(NCc4cccnc4)ncnc32)c1	-142*
COc1cc(/C=C/C(=O)CC(=O)/C=C/c2ccc(O)c(OC)c2)ccc1O	-85*
O=C(Nc1nc2ccccc2[nH]1)c1ccc(Br)o1	-132*

Screening data: PubChem BioAssay, Broad Institute
